From PubChem BioAssay
RE007 growth inh: less growth of the S. pombe RE007 Vpr strain; AID 651644; 360,000 tested, 0.21% active; S. pombe RE007 Vpr strain, BacTiter-Glo ATP luminescence, 24 h; Potency, µM (series often up to 92.2 µM), for inactives: at the highest dose activity change, negative = less growth, most hits filed as inhibitors; active means well fitted falling curve with a large enough effect; inconclusive means small, poorly fitted or top-dose-only effect; inactive means no such curve, though single readings can be large or run the other way; further: potency means the concentration at half of the fitted maximal effect; nearly all actives have a fitted effect of over 50% in size
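Fission yeast RE007 carrying one integrated HIV-1 vpr copy, seeded at OD 0.01 in PMG+AL medium with 23 nL pinned compound. Grown 24 h at 30 degrees; viability read by BacTiter-Glo luminescence after 5 min.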
FMDV antiviral: antivirals against foot and mouth disease virus | FMDV antiviral cell-based qHTS | AID 1159524 | 410,000 tested, 1.2% active | Potency, µM (top dose mostly 57.9 µM), inactives show top-dose activity change, negative = inhibition, hits mostly inhibitors; calls by dose curve; tested in HEK293T cells; further: read-out not given here; potency means the concentration at half of the fitted maximal effect; nearly all actives have a fitted effect of over 45% in size
HCMV antiviral: inhibitors of human cytomegalovirus | HFF cells, HCMV-luciferase reporter, 72 h; hits give low values | activity change, negative = inhibition, % at 57.5 µM | 410,000 tested, 4.5% active | AID 1259415; in the data active means activity change below about -60%; inconclusive means no clear call, values can overlap the other calls; inactive means above about -39%
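Screen run at 2 compound doses on HFFs infected with reporter HCMV, MOI 1 PFU/cell. Luciferase activity from cell lysates at 72 h post infection gave inhibition relative to buffer-only and Salinomycin wells.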
FBPA Giardia inh: Giardia lamblia aldolase inhibition; A8B2U2; purified Giardia FBPA; Potency, µM (highest dose often 59.6 µM), without a hit: at the top dose activity, negative = inhibition, most hits filed as inhibitors; 290,000 tested, 0.71% active; further: potency means the concentration at half of the fitted maximal effect; nearly all actives have a fitted effect of over 55% in size
Target sequence (A8B2U2 whole entry, looked up): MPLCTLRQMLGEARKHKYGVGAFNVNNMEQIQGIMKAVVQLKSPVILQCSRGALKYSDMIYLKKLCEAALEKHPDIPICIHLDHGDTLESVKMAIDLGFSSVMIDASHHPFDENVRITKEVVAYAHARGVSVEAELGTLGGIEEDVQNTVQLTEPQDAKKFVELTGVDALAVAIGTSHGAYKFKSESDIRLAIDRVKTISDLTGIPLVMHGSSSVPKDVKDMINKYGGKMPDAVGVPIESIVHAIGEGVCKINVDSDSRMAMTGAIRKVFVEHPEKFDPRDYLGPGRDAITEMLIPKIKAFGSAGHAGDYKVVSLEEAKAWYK
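40 nM FBPA preincubated 10 min at RT with compound (up to 57.5 uM final), then substrate plus GAPDH/TPI/NAD/arsenate coupling and diaphorase/resazurin added. Fluorescence read after 20 min at RT, 525/598 nm.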
TbPYK inhibitor: blocks Trypanosoma brucei pyruvate kinase; Q57TT1; TbPYK enzyme, Kinase-Glo Plus ATP luminescence, 45 min; Potency, µM (top dose mostly 76.8 µM), for inactives: at the highest dose activity, negative = inhibition, actives largely listed as inhibitors; 410,000 tested, 0.12% active; AID 624173; further: potency means the concentration at half of the fitted maximal effect; nearly all actives have a fitted effect of over 50% in size
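T. brucei PYK with substrate was exposed to pin-transferred compounds across a concentration series, then started with 130 uM ADP (final). After 45 min at room temperature, Kinase-Glo Plus luminescence was read, normalized and curve-fitted.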
Sm TGR block: inhibitors of Schistosoma mansoni thioredoxin glutathione reductase; AID 485364; 360,000 tested, 3% active; Potency, µM (titrated, usually from 114 µM), inactives show top-dose activity change, negative = inhibition, most hits filed as inhibitors; purified TGR, DTNB reduction, TNB absorbance 405 nm; further: potency means the concentration at half of the fitted maximal effect; nearly all actives have a fitted effect of over 60% in size
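First, TGR (20 nM dispensed) and NADPH were mixed with compound. Second, a 15 min room-temperature incubation followed. Third, further NADPH and then DTNB were added to start the reaction. Finally, TNB absorbance was monitored kinetically.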
Numbers without * were called inactive; [ ] = dose if it differs, or a comment. Sampled rows, rich in hits. Any-hit rate of the full collection: about 7.7%. Unless noted, the call rests on the fitted dose curve; in most records, active means well fitted curve in the direction sought with a large enough effect; inconclusive means small, poorly fitted or top-dose-only effect, or another doubt; inactive means no such curve, though single readings can be large; an effect the other way counts as inactive or inconclusive. On the % scale 0 is the no-effect control and ±100 the full control effect.

Cc1ccsc1/C=N/NC(=O)C(N)=O was read as RE007 growth inh 17.0%, FMDV antiviral 39.2%, HCMV antiviral -19.4, FBPA Giardia inh -2.8%, TbPYK inhibitor -14.6% and Sm TGR block -5.0%.
For O=C(Nc1cc(Sc2ccccn2)cc([N+](=O)[O-])c1)c1cccc(Cl)c1 the results were RE007 growth inh 20.3%, FMDV antiviral 25.1µM*, HCMV antiviral inconclusive, FBPA Giardia inh -20.4%, TbPYK inhibitor -3.0% and Sm TGR block -2.6%.
`S=C(Sc1ccc(Cl)cc1)Sc1ccc(Cl)cc1` gave FBPA Giardia inh -8.5% and Sm TGR block 2µM*.
O=C(CCl)Nc1cccc2ncccc12 was read as RE007 growth inh -3.8%, FMDV antiviral -14.0%, HCMV antiviral -98.6*, FBPA Giardia inh -26.3%, TbPYK inhibitor -2.5% and Sm TGR block 44.7µM*.
For COc1ccc(OC)c(N2C(=O)/C(=C/c3ccco3)C(=O)NC2=S)c1 the results were RE007 growth inh -1.9%, FMDV antiviral -28.5%, FBPA Giardia inh inconclusive, TbPYK inhibitor inconclusive and Sm TGR block 31.6µM*.
Screening CCOC(=O)CN1C(C(=O)c2ccccc2)=C(OC(=O)c2ccccc2)c2ccccc2S1(=O)=O returned FMDV antiviral -23.7%, HCMV antiviral 7.1, TbPYK inhibitor 0.5% and Sm TGR block -3.4%.
CCOC(=O)c1cccc(NC(=O)c2cn(-c3cccc(OC)c3)c(=O)c3ccccc23)c1 was read as FMDV antiviral -2.2%, HCMV antiviral inconclusive, TbPYK inhibitor 1.6% and Sm TGR block 6.4%.
For O=C(CCCCn1c(=S)[nH]c2ccsc2c1=O)NCc1ccco1 the results were RE007 growth inh 1.2%, FMDV antiviral 42.1%, HCMV antiviral 8.1, FBPA Giardia inh inconclusive, TbPYK inhibitor inconclusive and Sm TGR block -34.8%.
Cc1ccccc1CN1CCN(c2ncc(C(=O)NCCN(C)C)s2)C1=O was read as HCMV antiviral -18.2.
Screening CCCN1C(C(=O)c2ccccc2)=C(OC(=O)C(C)(C)C)c2ccccc2S1(=O)=O returned FMDV antiviral -14.9%, HCMV antiviral -89.5*, TbPYK inhibitor -8.8% and Sm TGR block 1.7%.
For C=CCc1ccc(OCC(O)CN2CCN(c3ccccc3)CC2)c(OC)c1 (stereo unspecified) the results were RE007 growth inh -2.7%, FMDV antiviral 1.4%, HCMV antiviral -61.8*, FBPA Giardia inh -20.1%, TbPYK inhibitor 9.8% and Sm TGR block -35.7%.
`Cc1ccccc1CNC(=O)Cc1ccc(NC(=O)N2CCCCc3ccccc32)cc1` gave FMDV antiviral 1.3%, HCMV antiviral 21.2, TbPYK inhibitor -1.5% and Sm TGR block -0.5%.
`CC1=NOC(=O)/C1=C\c1ccc(-c2cccc(Cl)c2)o1` gave RE007 growth inh inconclusive, FMDV antiviral 39.8µM*, FBPA Giardia inh -18.9%, TbPYK inhibitor -16.7% and Sm TGR block -3.8%.
`CC(=O)c1cccc(OCc2cc(C(=O)N3CC4C[C@@H]5CC3C[C@H](C4)C5)no2)c1` gave RE007 growth inh -5.4%, FMDV antiviral -8.8%, HCMV antiviral -10.2, TbPYK inhibitor 0.3% and Sm TGR block 31.6µM*.
`CCCn1c(CC)nc([N+](=O)[O-])c1S(=O)(=O)c1ccccc1` gave RE007 growth inh 2.9%, FMDV antiviral 12.6µM*, HCMV antiviral 33.3, FBPA Giardia inh 0.9%, TbPYK inhibitor 7.8% and Sm TGR block inconclusive.
Cn1c(=O)c2sccc2n2c(CCCC(=O)NCc3ccccc3)nnc12 was read as FMDV antiviral -0.5%, HCMV antiviral 14.5, TbPYK inhibitor -3.1% and Sm TGR block 19.8%.
For Cc1cn(C)c(CC(=O)NCc2ccc(F)cc2)c1C(=O)O the results were FMDV antiviral -15.0%, HCMV antiviral 1.4, TbPYK inhibitor 0.9% and Sm TGR block -1.9%.
Screening CCn1nc(-c2ccccc2)c2nc3ccccc3nc21 returned RE007 growth inh -4.9%, FMDV antiviral inconclusive, HCMV antiviral -60.5*, FBPA Giardia inh 2.5%, TbPYK inhibitor -6.7% and Sm TGR block 5.2%.
CSc1ccc(/C=c2\s/c(=C\C(=O)C(C)(C)C)n(CC(=O)NCCC3=CCCCC3)c2=O)cc1 was read as RE007 growth inh 7.6%, FMDV antiviral -20.2%, HCMV antiviral -12.8, FBPA Giardia inh 0.3%, TbPYK inhibitor -2.2% and Sm TGR block 1.4%.
CCN=C1S/C(=C\c2cc(OCC)c(O)cc2Br)C(=O)N1CC was read as RE007 growth inh 8.4%, FMDV antiviral 31.6µM*, HCMV antiviral -9.0, FBPA Giardia inh -4.4%, TbPYK inhibitor -15.0% and Sm TGR block -20.3%.
Cc1ccc(NC(=O)CSc2ccc(-c3ccccn3)nn2)cc1 was read as RE007 growth inh 3.3%, FMDV antiviral 0.6%, HCMV antiviral 65.3, FBPA Giardia inh -8.5%, TbPYK inhibitor -2.5% and Sm TGR block 2.2%.
CCCC1=Nc2cc(C(=O)NCCOC)ccc2Sc2ccccc21 was read as FMDV antiviral -12.6%, HCMV antiviral -96.7*, TbPYK inhibitor -1.4% and Sm TGR block 0.7%.
Cc1cccc(-c2nc3scc(CCNC(=O)c4ccccc4Cl)n3n2)c1 was read as FMDV antiviral -2.8%, HCMV antiviral 17.1, TbPYK inhibitor 0.5% and Sm TGR block 4.7%.
For O=C(Nc1ccc(N=Nc2ccccc2)c(NC(=O)C2CCCO2)c1)C1CCCO1 (stereo unspecified) the results were RE007 growth inh 29.1%, FMDV antiviral 34.5%, HCMV antiviral -61.2*, FBPA Giardia inh 0.9%, TbPYK inhibitor -0.9% and Sm TGR block -10.0%.
Screening Cc1n[nH]c(=O)c2c(NC(=O)CSc3nnnn3-c3ccc(O)cc3)oc(C)c12 returned RE007 growth inh -11.7%, FMDV antiviral -6.7%, HCMV antiviral -67.1*, TbPYK inhibitor -25.5% and Sm TGR block inconclusive.
For O=c1c2ccccc2nc(COc2ccccc2)n1/N=C/c1cc([N+](=O)[O-])ccc1O the results were RE007 growth inh inconclusive, FMDV antiviral -24.0%, HCMV antiviral -1.0, FBPA Giardia inh inconclusive, TbPYK inhibitor 4.2% and Sm TGR block -3.6%.
COc1cccc(CNC(=O)CN2C(=O)CCn3nc(-c4cn(C)c5ccccc45)cc32)c1OC was read as FMDV antiviral 5.3%, HCMV antiviral 7.9, TbPYK inhibitor -2.7% and Sm TGR block 15.8µM*.
COc1ccc(OC)c(-c2cc(Cl)c3c(c2)CC(CNC(=O)c2cnn4cccnc24)O3)c1 (stereo unspecified) was read as FMDV antiviral 32.5%.
